# Results published in PubChem BioAssay (NCATS).
# Values without a mark were called inactive.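 How the source made its calls: active means compounds whose dose series gives a full or clear partial fitted curve of increased nuclear translocation; inconclusive means weak partial curve or effect only at the top dose; inactive means no dose-dependent translocation response.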
# Target: Glucocorticoid receptor (Homo sapiens) (UniProt P04150)
# Test: GR-GFP Redistribution (AID 450)
# Details: U2OS GR-GFP nuclear translocation, laser cytometry, 2 h
# Text: NIH Molecular Libraries Screening Centers Network [MLSCN]
# NIH Chemical Genomics Center [NCGC]
# The glucocorticoid receptor (GR) Redistribution assay (BioImage) enables the visualization of GR cytoplasmic to nuclear translocation by the use of a GR-GFP fusion. GR is normally cytosolic, however ligands such as dexamethasone, cause nuclear translocation where the protein binds to response elements and interacts with various co-factors to modulate transcription. Because both functional agonists and antagonists can induce nuclear translocation, this assay can detect ligands regardless of their effects on gene expression. GR-GFP expressing U20S cells were used here. Dexamethasone was the positive control for translocation and data normalization. Detection of nuclear translocation was performed in 1536-well plates using the Acumen laser scanning plate cytometer (TTP LabTech). Validation of this assay and a detailed protocol have been described.
# NCGC Assay Protocol Summary:
# GR-GFP U2OS cells were maintained in DMEM with Glutamax and high glucose, 1% v/v penicillin-streptomycin, and 0.5 mg/mL Geneticin. For cell culture, 10% […] fetal bovine serum (FBS) was used (Invitrogen #26140-079). For cell plating 10% dextran, charcoal-stripped FBS (Hyclone SH30068.03) was used. U2OS cells were trypsin treated, suspended in medium, and passed through a 40 um basket filter. The cells were seeded at 600 cells/5 uL/well into clear-bottom black sided 1536-well plates and incubated for approximately 20 hrs, 37degC, 5%, CO2 in a tissue culture incubator. Twenty-three nL of compound was delivered by pin tool and the plates were incubated as above for 2 hrs. The compounds were tested as a 7-point titration ranging from 46 uM to 0.6 nM. The cells were fixed using the Kalypsys Washer/Dispenser station. The fixing protocol involved aspiration of the cell media, addition of 6 uL/well of PBS, aspiration of PBS, addition of 5uL/well of 100% methanol, aspiration of methanol, and addition of 3 uL/well PBS with 1.5 uM propidium iodide (PI). The plates were read by the Acumen Explorer using a 1 x 8 um scan of the whole well area. PI fluorescence triggered the collection of PI and GFP signals. A nuclei population was defined by a 10 to 100 um width and depth filter that eliminated small and large fluorescent particles. Two subpopulations of nuclei were then defined by peak intensity of GFP fluorescence to obtain translocated and untranslocated objects. The number of translocated objects was used for data normalization.
# Keywords: NIH Roadmap, MLSCN, MLI, MLSMR, sOGT, qHTS, NCGC
# Potency means the concentration at half of the fitted maximal effect.
# Glucocorticoid receptor (Homo sapiens), sequence (P04150 whole entry, looked up): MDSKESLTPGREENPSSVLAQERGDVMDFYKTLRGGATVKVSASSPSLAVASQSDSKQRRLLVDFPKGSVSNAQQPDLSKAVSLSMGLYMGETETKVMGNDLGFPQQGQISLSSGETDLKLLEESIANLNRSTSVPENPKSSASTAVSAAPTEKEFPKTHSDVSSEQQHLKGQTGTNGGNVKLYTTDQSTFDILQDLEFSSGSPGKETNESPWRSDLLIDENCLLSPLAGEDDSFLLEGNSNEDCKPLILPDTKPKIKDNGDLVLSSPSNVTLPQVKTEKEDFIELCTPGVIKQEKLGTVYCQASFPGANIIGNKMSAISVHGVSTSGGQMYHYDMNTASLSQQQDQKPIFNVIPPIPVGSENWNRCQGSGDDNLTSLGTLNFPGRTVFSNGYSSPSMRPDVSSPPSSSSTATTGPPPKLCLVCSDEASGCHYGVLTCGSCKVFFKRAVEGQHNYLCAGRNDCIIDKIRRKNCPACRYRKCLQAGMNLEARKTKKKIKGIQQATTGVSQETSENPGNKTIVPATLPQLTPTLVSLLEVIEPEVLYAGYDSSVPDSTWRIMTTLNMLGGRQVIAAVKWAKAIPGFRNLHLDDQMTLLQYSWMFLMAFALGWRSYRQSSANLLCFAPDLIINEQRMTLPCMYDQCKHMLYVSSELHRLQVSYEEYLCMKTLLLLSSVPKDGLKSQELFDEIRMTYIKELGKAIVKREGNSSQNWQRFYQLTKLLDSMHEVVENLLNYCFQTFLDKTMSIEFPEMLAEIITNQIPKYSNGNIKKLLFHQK
row,Structure (SMILES),Potency
1,CC(=O)Nc1ccc2c(c1)C(=Nc1ccc(C(=O)O)cc1)c1ccccc1-2,> 46 µM
2,CC1=C(C(=O)O)N2C(=O)[C@@H](NC(=O)[C@@H](N)C3=CCC=CC3)[C@@H]2SC1,> 46 µM
3,COc1nc(N)nc2c1ncn2[C@@H]1C[C@H](O)[C@@H](CO)O1,> 46 µM
4,NC(=O)NC(=O)[C@H]1CCCC[C@@H]1C(=O)O,> 46 µM
5,O[C@@H](C1=C/C(=C\c2ccncc2)c2ccccc21)c1ccncc1,> 46 µM
6,CC(C)(CO[C@H]1C[C@H]2CC[C@@]1(C)C2(C)C)[N+](=O)[O-],> 46 µM
7,CC[N+](C)(CC)CCN1C(=O)c2ccccc2S1(=O)=O,> 46 µM
8,O=[N+]([O-])c1ccccc1N=Nc1c(O)[nH]c2ccc(S(=O)(=O)O)cc12,> 46 µM
9,CC(C)C(O)(C(C)C)C(C)C,> 46 µM
10,COCCn1c(=O)c(-c2cc(F)cc(F)c2)nc2cnc(Oc3ccc(OC)cc3)nc21,> 9.22 µM
11,c1ccc2c(CN3CCN(Cc4c[nH]c5ccccc45)CC3)c[nH]c2c1,> 46 µM
12,Nc1ccc(C(=O)C[C@H](N)C(=O)O)cc1O,> 46 µM
13,CC(C)CN(CC#N)CC(C)C,> 46 µM
14,Cc1c(Cl)c(S(N)(=O)=O)cc(S(N)(=O)=O)c1NC(=O)c1ccc(Cl)cc1,> 46 µM
15,N[C@@H](C(=O)O)[C@@H]1C[C@H]1C(=O)O,> 46 µM
16,c1ccc2c(c1)nnn2CN1CCOCC1,> 46 µM
17,CCCCC[C@H](CC(=O)NO)C(=O)N[C@@H](C(=O)N1CCC[C@H]1CO)C(C)C,> 46 µM
18,CC(C)(C)COS(=O)OCC(C)(C)C,> 46 µM
19,O=C1c2ccccc2C(=O)c2c(NC3CCCCC3)ccc(Nc3ccc(S(=O)(=O)O)cc3)c21,> 46 µM
20,O=c1c2ccccc2sc2c(CO)ccc(NCCN3CCCCC3)c12,> 46 µM

row,Structure (SMILES),Potency
1,OCCSCc1cc(Cl)cc(Cl)c1O,> 46 µM
2,O=C(O)[C@@H](c1ccccc1)[C@@H](C(=O)O)c1ccccc1,> 46 µM
3,Nc1nc(SCc2ccccc2)c2ncn(Cc3ccccc3)c2n1,> 46 µM
4,CN(C)Cc1cc(Cl)c(O)c(CN(C)C)c1,> 46 µM
5,N[C@@H](CSCc1ccccc1)C(=O)O,> 46 µM
6,CCOc1ccccc1Nc1ccc(N)cc1S(=O)(=O)O,> 46 µM
7,CN(C)CN1CSC(=S)N(CN(C)C)C1,> 46 µM
8,NC(=O)C[C@H](N)C(N)=O,> 46 µM
9,O=S(=O)(c1ccccc1)N1CCN(S(=O)(=O)c2ccccc2)c2ccccc21,> 46 µM
10,NS(=O)(=O)c1ccc(NC2(C(=O)O)CCCC2)cc1,> 46 µM
11,C[N+](C)(C)c1ncnc2c1ncn2[C@@H]1C[C@H](O)[C@@H](CO)O1,> 46 µM
12,c1cc(CNCCN2CCNCC2)ccn1,> 46 µM
13,C[C@@H](N)[C@@H](C)Cc1ccccc1,> 46 µM
14,C/C(=N/NC1=NCCN1)c1cn(C2=NCCN2)nc1C,> 46 µM
15,CC(C)(C)NCC[C@@H](O)c1cc(C(F)(F)F)nc2c(C(F)(F)F)cccc12,> 46 µM
16,O=C(Nc1cccc2ccccc12)c1ccccc1,> 46 µM
17,c1ccc(CN2COc3c(ccc4c5c(ccc34)CN(Cc3ccccc3)CO5)C2)cc1,> 46 µM
18,CCc1ccc(CCC(=O)O)nc1,> 46 µM
19,C[N+](C)(C)c1ncnc2c1ncn2[C@@H]1CCCCO1,> 46 µM
20,Nc1ncnc2c1nc(-c1ccccc1)n2[C@H]1O[C@@H](CO)[C@@H](O)[C@H]1O,> 46 µM
